Tests used:
[1] = test system: HT29 RNF43 G659fs (RNF43 659mut, CRISPR-edited); experiment: cell viability activity relative to DMSO (negative = inhibition); higher = more viable cells (less growth inhibition); conditions: 5 µM; 96 h
Description: (§1)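 Broad Repurposing Library primary screen at a single dose of 5 uM. HT29 sg-Ctrl and HT29 RNF43 G659fs CRISPR-edited isogenic cells were seeded at 2500 cells/well in 384-well plates in duplicate and treated for 96 h. Viability was read by CellTiter-Glo and reported as % activity relative to DMSO, with MG132 as the positive control (negative = growth inhibition).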

[2] = test system: HT29 sg-Ctrl (RNF43 wildtype); experiment: as above; conditions: 5 µM; 96 h
Description: as §1

SMILES | cell viability activity [1] | cell viability activity [2]
CN(C)C/C=C/C(=O)Nc1cc2c(Nc3ccc(F)c(Cl)c3)ncnc2cc1O[C@H]1CCOC1 | -26.4% | -19.3%
C1=N/C2=N/c3ccc(OCCN4CCCC4)c(c3)COC/C=C/COCc3cccc(c3)C(=C1)N2 | -41.5% | -31.8%
O=C(NOC[C@H](O)CO)c1ccc(F)c(F)c1Nc1ccc(I)cc1F | -81.1% | -85%
O=C(NO)c1cnc(N2CCN(S(=O)(=O)c3ccc4ccccc4c3)CC2)nc1 | -64.4% | -48.5%
CC(C)OC(=O)OCOP(=O)(CO[C@H](C)Cn1cnc2c(N)ncnc21)OCOC(=O)OC(C)C | -26.8% | -48.3%
Clc1ccc(Cn2c(CN3CCCC3)nc3ccccc32)cc1 | -32.7% | 11.6%
C=CC(=O)Nc1cccc(Nc2nc(Nc3ccc(OCCOC)cc3)ncc2F)c1 | -33.3% | -44.1%
CC[C@]1(O)C[C@H]2CN(CCc3c([nH]c4ccccc34)[C@@](C(=O)OC)(c3cc4c(cc3OC)N(C=O)[C@H]3[C@@](O)(C(=O)OC)[C@H](OC(C)=O)[C@]5(CC)C=CCN6CC[C@]43[C@@H]65)C2)C1 | -28.3% | -54.5%
CC1(C)CC[C@]2(C(=O)O)CC[C@]3(C)[C@H](C(=O)C=C4[C@@]5(C)C=C(C#N)C(=O)C(C)(C)[C@@H]5CC[C@]43C)[C@@H]2C1 | -88.2% | -82.9%

Source: the supplement of paper PMC9177965
